# Most compounds without a hit are left out; they make up all but 13% or so of the library.
# Pf growth 96h – P. falciparum growth inhibition at 96 hours; P. falciparum luciferase reporter growth, 96 h; Potency, µM (doses to about 28.7 µM), usual class: inhibitors; 320,000 tested, 6.9% active
#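 96 h incubation, 37 C, 5% CO2, of luciferase-reporter P. falciparum-infected RBCs (2% hematocrit, 0.05% parasitemia final) with test compounds; endpoint luminescence.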
# HCV inh – inhibitors of hepatitis C virus infection; Huh7.5.1 HCVcc-Cre infection, luciferase reporter, 44 h; Potency, µM (top dose mostly 41.8 µM), most hits filed as inhibitors; 340,000 tested, 3.4% active; AID 651820
#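 Cells seeded at 1,000/well and cultured 4 h, then compounds added followed by HCVcc-Cre virus (~0.5 moi). After 44 h further culture, luciferase substrate was added, plates held 15 min at room temperature, and luminescence read for 15 sec.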
# HCMV inh – human cytomegalovirus inhibition | HFF cells, HCMV-luciferase reporter, 72 h; active compounds read low | activity change, negative = inhibition, % at 57.5 µM | 410,000 tested, 4.5% active; in the data active means activity change below about -60%; inconclusive means no clear call, values can overlap the other calls; inactive means above about -39%
#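 Human foreskin fibroblasts infected with luciferase-reporter HCMV at MOI 1 PFU/cell, compounds at two doses. Luciferase measured 72 h post infection; normalized to buffer-only basal and Salinomycin (10uM) controls.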
# Pf growth 48h – P. falciparum growth inhibition at 48 hours (one generation). P. falciparum luciferase growth in erythrocytes, 48 h. Potency, µM (titrated, usually from 28.7 µM), actives largely listed as inhibitors. 310,000 tested, 5.9% active
#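 In quantitative HTS format, infected erythrocytes bearing luciferase-reporter parasites were treated for a single generation at 37 C. Luminescence after adding detection reagent served as the growth measure.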
# A number is an active result; . = inactive; ? = inconclusive; / = no result shown. Unless noted, the call rests on the fitted dose curve; in most records, active means well fitted inhibition curve with a large enough effect; inconclusive means small, poorly fitted or top-dose-only effect, or another doubt; inactive means no such curve, though single readings can be large or run the other way.
SMILES,Pf growth 96h,HCV inh,HCMV inh,Pf growth 48h
CCn1c(=O)n(CC)c2cc(N3CCCCC3)c(NC(=O)Nc3cc(C)cc(C)c3)cc21,/,/,.,/
CC(=O)Nc1ccc(S(=O)(=O)NCCc2csc3nc(-c4cccc(C)c4)nn23)cc1,/,/,.,/
Cc1ccc(C(=O)N2CCN(Cc3ccc4c(c3)OCO4)CC2)c(Cl)c1,?,11µM,.,.
CCOC(=O)c1ccc2[nH]c3c(c2c1)CCCC3O (stereo not drawn),.,10µM,.,.
COc1cccc(NS(=O)(=O)c2ccc3c(c2)N(C)C(=O)CC(=O)N3C)c1,/,/,.,/
Cc1c(C)c2c(c(C)c1OC(=O)CCC(=O)O)CC[C@@](C)(CCC[C@H](C)CCC[C@H](C)CCCC(C)C)O2,12µM,/,/,?
CSc1ccc(C2c3c(-c4ccccc4O)n[nH]c3C(=O)N2Cc2ccncc2)cc1 (stereo not drawn),/,/,.,/
Cc1cccc(-n2c(-c3ccccc3)cn3c4c(=O)[nH]c(=O)n(C)c4nc23)c1,/,/,.,/
O=C(Nc1ccc([N+](=O)[O-])cc1)Nc1ccon1,.,.,-86,.
CN(C(=S)NC1CCCCC1)C1(c2ccccc2Cl)CCCCC1=O (stereo not drawn),?,?,.,12µM
Cc1cc(C)c2c(=O)cc(C(=O)Nc3sc4c(c3C(=O)NCc3cccnc3)CCCC4)oc2c1,/,/,.,/
Cc1ccc(-c2ccc(CCC(=O)O)n2-c2cccc(C)c2C)cc1,/,/,.,/
CC1(C)Cc2ccccc2-c2nnc(SCC(=O)N3CCN(c4ccccc4)CC3)n21,/,?,-92,.
COc1cccc(Oc2ccc(S(=O)(=O)N3CCCC3)cc2[N+](=O)[O-])c1,?,?,.,10.4µM
CCCN(CCC)CCNC(=O)Cn1ncc2c([nH]c3ccc(C)cc32)c1=O,/,/,.,/
N=c1n(CC(=O)c2cccs2)c2ccccc2n1Cc1ccccc1,4.7µM,.,.,?
O=C(Nc1ccc2oc(=O)ccc2c1)c1ccc(-c2ccccc2[N+](=O)[O-])o1,.,?,.,.
COc1cc(Nc2nc3ccccc3c3nnc(C)n23)cc(OC)c1,/,/,.,/
O=C(CCc1nc2ccccc2c(=O)[nH]1)N1CCN(S(=O)(=O)c2ccccc2Br)CC1,?,?,.,?
C/C(=N\Nc1ccc(C(=O)c2c(C)cc3ccccn23)cc1[N+](=O)[O-])c1ccc(O)cc1,?,.,.,9.3µM
COC(=O)[C@@H]1[C@@H](CO)[C@@H]2Cn3c(ccc(Br)c3=O)[C@H]1N2S(C)(=O)=O,/,/,.,/
Cc1oc(C(C)(C)C)cc1-c1cc(NC(=O)c2ccc([N+](=O)[O-])cc2)n[nH]1,2.3µM,.,.,1.9µM
CCOCCCNC(=O)C(c1ccc(C)cc1)N(Cc1ccc2c(c1)OCO2)C(=O)c1ccc(NC(C)=O)cc1 (stereo not drawn),/,/,.,/
CN(Cc1cnn(-c2ccccc2)c1)C(=O)c1cccc(S(=O)(=O)N(C)c2ccccc2)c1,/,/,.,/
COc1ccc(CCC(=O)Nc2cccc(S(=O)(=O)N3CCCCCC3)c2)cc1,.,?,.,?
SMILES,Pf growth 96h,HCV inh,HCMV inh,Pf growth 48h
COc1ccc(N2CCN(S(=O)(=O)c3ccc(F)c(C(=O)Nc4ccccc4Cl)c3)CC2)cc1,/,/,.,/
Cc1cc2cc(CNC(=O)c3ccc(S(=O)(=O)N4CCCCC4)cc3)ccc2n1C,.,.,.,/
C/C(=N\NC(=O)c1cc(C)nc2ccccc12)c1ccccn1,3.3µM,2.8µM,-114,3.7µM
CN(C)S(=O)(=O)c1cccc(C(=O)NCCc2ccccc2)c1,.,.,.,.
Cc1nc(C(F)(F)F)ccc1C(=O)N1CCC1(C)C(=O)NS(=O)(=O)c1c(C)noc1C (stereo not drawn),/,/,.,/
CN(CCO)c1cc(NCCCN2CCC(Cc3ccccc3)CC2)c2nonc2c1[N+](=O)[O-],.,?,.,10µM
CC1CCC(NC(=O)CCc2cn(Cc3ccc(F)cc3)c3ccccc23)CC1 (stereo not drawn),/,/,.,/
COc1ccc(C(c2nnnn2C2CCCC2)N2CCC(C)CC2)c(OC)c1 (stereo not drawn),.,.,.,12µM
Cc1ccc(-n2nnc(-c3nsc(NC(=O)c4ccccc4C)n3)c2C)cc1Cl,/,/,-99.0,/
Cc1ccc(-n2nc(C(=O)Nc3ccc(C)c(F)c3)c3c4ccccc4n(C)c3c2=O)cc1,/,/,.,/
Cc1cc(NC(=O)CS(=O)(=O)c2cn(Cc3cccc(F)c3)c3ccccc23)no1,?,?,.,/
CCOc1ccccc1NC(=O)Cn1nnc2sc3c(c2c1=O)CCC(C(C)(C)C)C3 (stereo not drawn),/,/,.,/
O=C1/C(=N\S(=O)(=O)c2cccs2)C([n+]2ccccc2)=C([O-])c2ccccc21,?,6.3µM,-66,?
